Screening results as filed in PubChem BioAssay.
Rows were chosen to be rich in hits. Some 5.7% of all compounds tested hit in one or more screens of this group.
AHR act: human AHR activation; P35869; AID 2796; 320,000 compounds, 2.5% hits; AHR-responsive luciferase reporter cells, luminescence; activation, % at 5 µM; in the data active = activation above about 47%
Target sequence (P35869 whole entry, looked up): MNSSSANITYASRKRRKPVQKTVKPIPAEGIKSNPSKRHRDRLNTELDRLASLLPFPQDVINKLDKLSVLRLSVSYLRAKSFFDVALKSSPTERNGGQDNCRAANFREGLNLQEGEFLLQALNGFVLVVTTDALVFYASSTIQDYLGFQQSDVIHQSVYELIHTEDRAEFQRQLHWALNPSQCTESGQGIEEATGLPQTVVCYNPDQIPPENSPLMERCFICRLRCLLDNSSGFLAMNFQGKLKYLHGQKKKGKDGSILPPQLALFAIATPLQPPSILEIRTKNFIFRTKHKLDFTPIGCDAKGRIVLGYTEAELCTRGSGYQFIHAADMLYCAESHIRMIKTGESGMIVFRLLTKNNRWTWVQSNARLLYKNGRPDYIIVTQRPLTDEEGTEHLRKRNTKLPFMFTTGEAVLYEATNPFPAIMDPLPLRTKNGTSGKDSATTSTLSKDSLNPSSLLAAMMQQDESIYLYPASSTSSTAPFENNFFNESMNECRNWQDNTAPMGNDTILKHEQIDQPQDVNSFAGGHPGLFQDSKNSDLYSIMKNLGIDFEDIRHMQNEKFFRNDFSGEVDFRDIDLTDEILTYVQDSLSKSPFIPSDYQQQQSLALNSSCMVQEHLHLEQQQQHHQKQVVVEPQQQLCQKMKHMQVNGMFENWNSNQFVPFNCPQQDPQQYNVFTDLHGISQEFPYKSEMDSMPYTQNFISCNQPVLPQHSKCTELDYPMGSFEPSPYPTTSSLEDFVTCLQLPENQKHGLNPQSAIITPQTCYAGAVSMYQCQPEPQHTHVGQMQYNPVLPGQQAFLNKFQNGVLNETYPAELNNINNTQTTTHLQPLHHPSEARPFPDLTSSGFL
DAX1 inh-1: inhibitors of human orphan nuclear receptor DAX1 (NR0B1); P51843; HEK293 Gal4-DAX1 luciferase reporter, luminescence; inhibition, % at 6.75 µM; 340,000 compounds, 0.99% hits; AID 504766;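 active = inhibition above the mean over all tested compounds plus 3 SD, cut at about 4.2% in these data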;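 note: inhibition shows as a rise in luminescence from relieved DAX1 repression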
DAX1 inh-2: DAX1 (NR0B1) inhibition, primary screen | 370,000 compounds, 1.1% hits | AID 652010 | HEK293T StAR-luciferase reporter, SF-1/DAX-1 repression relief | inhibition, % at 6.8 µM;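 active = inhibition above the mean over all tested compounds plus 3 SD, cut at about 3.6% in these data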;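 note: higher inhibition means more luminescence from relief of DAX-1 repression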
hgDAF12 agonist: activates the H. glycines DAF-12 receptor ligand-binding domain; activation, % at 6.8 µM; AID 687014; 370,000 compounds, 1.8% hits; HEK293 GAL4-hgDAF12 UAS-luciferase reporter, agonist luminescence; normalized to butyrate control;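 active = activation above a cutoff set at the mean of all screened compounds plus 3 SD, cut at about 10% in these data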
ssDAF12 agonist: S. stercoralis DAF-12 activation, primary screen. activation, % at 6.8 µM. HEK293 ssDAF-12/GRIP1 lit1-tk-luc reporter, luminescence; % of 3 µM dafachronic acid response. AID 652126. 370,000 compounds, 1% hits;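 active = activation above the mean over all tested compounds plus 3 SD, cut at about 0.9% in these data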
hcDAF-12 act: activates DAF-12 receptor from parasite H. contortus; AID 652067; HEK293 hcDAF-12 lit1-tk-luc reporter, luminescence; 0% DMSO, 100% Δ7-dafachronic acid; 370,000 compounds, 1.4% hits; activation, % at 6.8 µM;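 active = activation above the mean of all tested compounds plus 3 SD, cut at about 5.5% in these data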
Numbers stand for hits; 0 = inactive; - = not tested or not shown.

SMILES	AHR act	DAX1 inh-1	DAX1 inh-2	hgDAF12 agonist	ssDAF12 agonist	hcDAF-12 act
COc1ccccc1NCC(=O)NN=C1CCS(=O)(=O)c2ccc(F)cc21	49	0	0	0	0	0
O=[N+]([O-])c1ccc(OCCCCCN2CCOCC2)cc1	0	5.0	0	0	0	0
Cc1nc(-c2ccc(C(=O)Nc3cccc(Br)c3)cc2)cs1	0	0	0	11	0	0
Cc1ccc(NC(=O)N2CCCC2C(=O)NCc2ccc(Cl)cc2)cc1 (configuration not stated)	0	0	0	0	0	0
O=C(COc1ccc(Cl)cc1Cl)c1ccc[nH]1	0	8.0	0	0	0	0
CN(C(=O)c1ccco1)c1nc(-c2ccccc2)cs1	0	0	3.7	11	0	5.9
O=C(N[C@@H](Cc1cccnc1)C(=O)N1CCC[C@H]1C(=O)NCCc1ccccc1Cl)c1ccc(Cl)cc1Cl	-	-	0	0	0	0
COc1ccc2nc(N/C(N)=N/C(=S)Nc3ccccc3)nc(C)c2c1	0	0	0	0	0	0
Cc1c(C=NNC(=O)c2ccc(Br)cc2)c2ccccn2c1C(=O)c1ccncc1	0	0	0	0	0	0
CCCC(=O)Nc1ccc(C(=O)Nc2cc(C(F)(F)F)ccc2Cl)cc1	63	0	0	0	0	0
CN1CCN(c2ccccc2NC(=O)c2ccccc2F)CC1	0	0	0	0	0	0
CCCCCCC(=O)Nc1nc(C)c(-c2csc(Nc3ccc(Cl)cc3)n2)s1	62	0	-	-	-	-
COc1ccc(-c2cc3c(=O)n(CC(=O)Nc4cccc(Cl)c4)ncn3n2)cc1	0	0	0	0	0	0
C[C@H]1CN([C@@H](C)CO)S(=O)(=O)c2ccc(Br)cc2O[C@H]1CN(C)C(=O)c1cccc(F)c1	-	0	0	0	0	0
CCC(C)c1ccc(O)c(NC(=O)c2cccnc2)c1 (configuration not stated)	60	0	0	0	0	0
Cc1ccc2nc(SCC(=O)Nc3cccc([N+](=O)[O-])c3)[nH]c2c1	89.3	0	0	0	0	0
C/C(=N\NC(=O)c1ccc(Cl)cc1)c1cccnc1	0	0	0	0	0	0
CCOC(=O)C(Cc1ccccc1)NC(=O)CCc1c(C)nc2ncnn2c1C (configuration not stated)	0	0	0	0	0	5.7
COc1ccc(OC)c(NC(=O)C(=S)NC2CCCCC2)c1	70	0	0	0	0	0
COC(=O)c1[nH]c2cc(C)ccc2c1NC(=O)CN1CCN(C(=O)c2ccco2)CC1	67	0	0	0	0	0
C=CCNC(=S)NNC(=O)CSc1nc2ccccc2s1	0	0	0	0	0	0
COc1cc(CCN(C(=O)c2cc3ccccc3[nH]2)C(c2ccccn2)c2nc3ccccc3[nH]2)cc(OC)c1 (configuration not stated)	-	-	0	0	1.1	0
Cc1ccc(CNC(=O)Nc2ccccc2)c(C)c1	0	0	0	13	0	0
CCN1CCN(c2ccc(S(=O)(=O)N3CCCCC3)cc2NC(=O)/C=C/c2ccc(OC)c(OC)c2)CC1	0	0	0	0	0	0
COc1ccc(OCC(=O)Nc2c(Cl)ccc3nsnc23)cc1	-	0	0	0	0	6.2
SMILES	AHR act	DAX1 inh-1	DAX1 inh-2	hgDAF12 agonist	ssDAF12 agonist	hcDAF-12 act
Cc1cc(N2CCN(C(=O)OC(C)(C)C)C[C@@H]2C)ccc1N1CCN(Cc2ccccc2)[C@H](C)C1	-	-	0	0	0	0
Cc1nc(N2CCN(Cc3ccccc3)CC2)nc2c1CCC2	0	0	0	0	0	0
CC(C)(C)NC(=O)NC(=O)COC(=O)COc1ccc(Cl)cc1Cl	0	0	0	0	0	0
O=C(CSC1=NNC(c2ccccn2)S1)Nc1ccc(C(F)(F)F)cc1 (configuration not stated)	53.3	0	0	0	0	0
O=C(CCCOc1ccccc1)NN1C(=O)NC2(CCCCC2)C1=O	0	0	0	0	0	0
Cc1ccc2nc(SCC(=O)Nc3ccc4[nH]c(=O)[nH]c4c3)[nH]c2c1	-	0	0	0	1.0	0
O=C(NC(=S)Nc1cccc(NC(=S)NC(=O)c2ccccc2)c1)c1ccccc1	-	0	0	0	0	0
CC(C)CNc1ccc2c(c1)OC[C@H](C)NS2(=O)=O	-	-	0	0	0	0
N#Cc1cccn1-c1nccc(-c2cccs2)n1	65	0	0	0	1.7	0
COc1ccc(NC(=O)c2cccc3ccccc23)cc1OC	-	0	0	0	0	0
